# Rows were chosen to be rich in hits. Some 3.9% of all compounds tested hit in one or more screens of this group.
# TWEAK-Fn14 inh: TWEAK-Fn14 signaling inhibition; inhibition, % at 10 µM; 360,000 tested, 2% active; TWEAK-stimulated Fn14 reporter cells, luciferase luminescence, 8 h; in the data active = inhibition above about 50%
# C8 TRAIL sens: sensitizes caspase-8 expressing cells to TRAIL; inhibition (viability loss, TRAIL sensitization), % at 10 µM; NB7+C8 cells + TRAIL, ATPlite viability luminescence; 360,000 tested, 1% active;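 active = compounds causing at least 50% loss of cell viability in the single-dose screen, relative to plate controls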
# aSyn UTR inh: MLPCN primary screen, SNCA 5' untranslated region; alpha-synuclein 5'UTR reporter, inhibitor activity; inhibition, % (tested at 7.5 µM); 300,000 tested, 0.82% active; AID 1813; in the data active = inhibition above about 60%;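 also: H4 neuroglioblastoma cells stably carrying SNCA 5'UTR luciferase fusion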
# TROY signal inh: inhibitors of TROY-dependent NF-kB signaling; Q293 LMP1-TROYcd NF-kB luciferase reporter, 4 h; inhibition, % at 10 µM; 360,000 tested, 0.98% active;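 active = compounds whose plate-normalised and pattern-corrected inhibition of the luciferase reporter signal at the single screening dose is 50% or more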
# HIF-2a inh: inhibitors of HIF-2a | 360,000 tested, 0.72% active | inhibition, % at 18.8 µM | 786-0 RCC cells HIF-2a reporter, luciferase luminescence, overnight;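 active = inhibition of the luminescence signal of 40% or more relative to plate controls, in a single-dose primary screen at 18.75 µM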
# HSP90 refold inh: blocks HSP90-mediated luciferase refolding in reticulocyte lysate | 290,000 tested, 0.91% active | AID 1789 | inhibition, % at 5.6 µM | Rabbit reticulocyte lysate, luciferase refolding luminescence, 3 h;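 active = inhibition above the screen-wide mean plus 3 SD, computed separately per campaign, cut at about 16% in these data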;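 also: inhibitors lower the luminescence because luciferase stays unfolded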
# Hits are given with their value; - = inactive; . = not tested or not shown.
SMILES,TWEAK-Fn14 inh,C8 TRAIL sens,aSyn UTR inh,TROY signal inh,HIF-2a inh,HSP90 refold inh
COc1cc(C(=O)Nc2ccccn2)cc(OC)c1OC,-,-,-,-,-,-
COc1cc(C=CC(=O)OCC=Cc2ccc3c(c2)OCO3)cc(OC)c1OC,-,-,.,-,-,.
CCCOC(=O)Cn1c(=O)c2cc3c(=O)n(CC(=O)OCCC)c(=O)c3cc2c1=O,-,-,-,62.5,-,-
COc1ccc(NS(=O)(=O)c2cccc(NC(=O)c3ccc(Cl)nc3)c2)cc1,70,-,-,-,-,-
CC(C)c1ccc(OCc2cccc(C(=O)N/N=C/c3cccnc3)c2)cc1,-,53,-,-,-,-
COc1cccc(CSc2nc3ccccc3cc2C=O)c1,-,-,71,-,-,-
CCOC(=O)c1cc(OC(=O)Cc2ccc(OC)c(S(=O)(=O)N3CCOCC3)c2)cc(C(=O)OCC)c1,-,-,.,52,-,.
C=CCN(CC=C)C(=S)NC(=O)/C=C/c1ccc(C)cc1,62.5,-,-,-,-,-
CCOc1ccc2nc(NC(=O)CSc3nnc(-c4ccncc4)n3CC3CCCO3)sc2c1 (configuration not stated),-,-,-,-,-,.
CCOCCOC(=O)c1[nH]c2c(c1C)C(=O)CC(c1cccs1)C2 (configuration not stated),-,-,85,-,-,-
CC(=O)Nc1ccc(S(=O)(=O)NCC(=O)NCCCc2ccccc2)cc1,51.0,-,-,-,-,-
Cc1ccc(S(=O)(=O)N(C(=O)c2ccncc2)c2ccc(OC(=O)c3ccncc3)cc2)c(C)c1,50,-,-,-,-,-
O=C(O)C(NS(=O)(=O)c1ccc(F)cc1)c1ccccc1 (configuration not stated),89.5,-,-,-,-,-
O=C(OCc1ccccc1)c1cnc(Cl)c(Cl)c1,-,-,-,-,-,-
CCC(C)C(CO)NCCCn1cnc2c(OCc3ccccc3)ncnc21 (configuration not stated),-,-,.,-,-,.
CCCN1CCC(=O)N([C@H](CSc2ccc(C)cc2)CC(C)C)CC1,-,-,-,61.2,-,.
Cc1ccc(-n2nc3c(=O)n(CCCC(=O)NCc4cccc(Cl)c4)nc(C)c3c2C)cc1,-,-,-,-,-,-
COc1cc(/C=C2\CCc3c2nc2ccccc2c3C(=O)O)cc(OC)c1OC,-,57.3,-,-,-,-
O=C(COC(=O)c1ccc([N+](=O)[O-])o1)NCc1ccc2c(c1)OCO2,-,-,.,-,-,.
c1ccc(-c2nnc(-c3ccncc3)nc2-c2ccccc2)cc1,-,-,-,-,-,-
COc1ccc(-c2nnc(NC(=O)c3ccc(S(=O)(=O)N4COCC4(C)C)cc3)o2)cc1,-,-,76,-,-,-
O=C(Nc1ccc(N2CCOCC2)cc1)c1cn2ccccc2n1,68,81,65,-,-,-
O=C(Nc1ccc2c(c1)OCCO2)c1cnc2ccccn2c1=O,69.6,-,-,-,-,-
S=C(NCCC(c1ccccc1)c1ccccc1)Nc1ccc(Cl)cc1,62,-,-,-,-,-
Cc1cccc(C)c1NC(=O)CN(C)CC(=O)Nc1ccccc1Oc1ccccc1,52,-,-,-,-,-
SMILES,TWEAK-Fn14 inh,C8 TRAIL sens,aSyn UTR inh,TROY signal inh,HIF-2a inh,HSP90 refold inh
Cc1ccc2c(Cl)cc(Cl)c(OCC(=O)Nc3cc(S(=O)(=O)N(C)C)ccc3C)c2n1,80,-,-,-,-,-
c1ccc(CNc2nc(NCc3ccccc3)c3sccc3n2)cc1,-,-,.,58,-,.
CCC1(c2ccccc2)SC(=O)NC1=O (configuration not stated),-,-,.,-,-,.
NCC(=O)NCC(=O)NC[C@H]1O[C@@H](n2cnc3c(N)ncnc32)[C@H](O)[C@@H]1O,-,-,.,-,-,.
Cc1ccnc(NC(=O)CCC(=O)c2cccs2)c1,92,79,84,68,51,.
COc1ccc(CNC(=O)CC[C@H]2O[C@@H](n3ccc(=O)[nH]c3=O)[C@H](O)[C@@H]2O)cc1,-,-,.,-,-,.
OC[C@@H]1CN(Cc2ccc(-c3ccccc3)cc2)C[C@H](n2cnc3c(NC4CCC4)ncnc32)O1,59,-,.,-,-,.
O=C(N/N=C(\Cc1ncc[nH]1)c1ccccc1)c1ccccc1,.,.,74,.,.,-
COc1ccc(-c2c(-c3ccc4c(c3)OCO4)c3ccccc3n2C)cc1,-,-,.,-,-,.
CC(C)NC(=O)C1(C)CCN1C(=O)C1(c2ccccc2)CCCC1 (configuration not stated),-,-,.,-,-,.
O=C(CCc1ccccc1)NC1(Cc2ccccc2)CCN(CCCc2ccccc2)C1=O (configuration not stated),-,-,.,-,-,.
Cc1[nH]c2ccccc2c1/C=C/c1nc2ccccc2c(=O)[nH]1,-,-,-,-,-,-
Cc1ccccc1S(=O)(=O)NC(=O)C1(C)CCN1C(=O)c1ccccc1CCc1ccccc1 (configuration not stated),-,-,.,-,-,.
Cc1ccc(C(c2cc(Cl)c3cccnc3c2O)N2CCN(C)CC2)cc1 (configuration not stated),-,-,66,-,43,-
C/C(=N\NC(=O)c1cc(-c2cccnc2)nc2ccccc12)c1ccccc1O,-,-,85.7,-,-,-
c1ccc(C2=NNC(=NCc3ccc4c(c3)OCO4)SC2)cc1,-,-,-,-,-,-
CN1CCN(c2ccccc2NC(=O)c2ccc([N+](=O)[O-])o2)CC1,-,60.5,-,-,-,-
CCOc1ccc(NC(=O)CN(C)C(=O)COc2cccc3c2OC(C)(C)C3)cc1OCC,-,-,.,-,-,.
Cc1cc(C)c(C)c(S(=O)(=O)N2CCN(C(=O)c3cc(=O)[nH]c4ccccc34)CC2)c1C,54,-,.,-,-,-
Cc1cc(C)n2c(Nc3ccc4c(c3)OCCO4)c(-c3ccc(C)o3)nc2n1,-,-,-,-,-,-
O=C(NCc1ccccc1F)C1CCCN(C(=O)Nc2ccc(F)cc2)C1 (configuration not stated),-,-,-,-,-,-
CSc1ccc(CN2CCC(C)(Oc3ccccc3)C2)cc1 (configuration not stated),-,-,.,-,-,.
CCCS(=O)(=O)NC(=O)C1(C)CCN(C(=O)c2cccs2)C1 (configuration not stated),-,-,.,-,-,.
O=C(/C=C/Nc1ccc(S(=O)(=O)Nc2ncccn2)cc1)c1ccc(Cl)c(Cl)c1,-,-,-,-,-,-
O=C(c1cccs1)N1CCN(C(=O)c2cccs2)C1=S,70,-,.,-,-,.
CCc1ccc(OCc2ccc(C(=O)NCc3ccccn3)o2)cc1,-,-,-,-,-,17
COc1ccccc1C=NN=Cc1ccccc1O,-,-,.,-,-,.
O=C(O)c1cn(-c2ccc(F)cc2)c2cc(N3CCNCC3)c(F)cc2c1=O,-,-,.,-,-,.
Cc1noc(C)c1C(=O)Nc1nc2ccccc2s1,-,-,.,-,-,.
COc1cccc(N2C(N)=NC(N)=NC2(C)C)c1,-,85,96,-,-,-
